# Results taken from PubChem BioAssay AID588458 (Sanford-Burnham Center for Chemical Genomics, 2011).
# Where “and” joins values, the source holds several entries; their conditions need not be identical. Identical values can stand only once. Out of some 360,000 compounds screened, about 3,000 (0.83%) were called active. Cut-off read from the data, not from the text of the source: active = inhibition above about 50%; inactive = the rest. Shown is part of a subset that was picked to be rich in actives.
# Target: DNA (cytosine-5)-methyltransferase 1 (Homo sapiens) (UniProt P26358)
# Sequence (P26358 504-1616 limits assumed): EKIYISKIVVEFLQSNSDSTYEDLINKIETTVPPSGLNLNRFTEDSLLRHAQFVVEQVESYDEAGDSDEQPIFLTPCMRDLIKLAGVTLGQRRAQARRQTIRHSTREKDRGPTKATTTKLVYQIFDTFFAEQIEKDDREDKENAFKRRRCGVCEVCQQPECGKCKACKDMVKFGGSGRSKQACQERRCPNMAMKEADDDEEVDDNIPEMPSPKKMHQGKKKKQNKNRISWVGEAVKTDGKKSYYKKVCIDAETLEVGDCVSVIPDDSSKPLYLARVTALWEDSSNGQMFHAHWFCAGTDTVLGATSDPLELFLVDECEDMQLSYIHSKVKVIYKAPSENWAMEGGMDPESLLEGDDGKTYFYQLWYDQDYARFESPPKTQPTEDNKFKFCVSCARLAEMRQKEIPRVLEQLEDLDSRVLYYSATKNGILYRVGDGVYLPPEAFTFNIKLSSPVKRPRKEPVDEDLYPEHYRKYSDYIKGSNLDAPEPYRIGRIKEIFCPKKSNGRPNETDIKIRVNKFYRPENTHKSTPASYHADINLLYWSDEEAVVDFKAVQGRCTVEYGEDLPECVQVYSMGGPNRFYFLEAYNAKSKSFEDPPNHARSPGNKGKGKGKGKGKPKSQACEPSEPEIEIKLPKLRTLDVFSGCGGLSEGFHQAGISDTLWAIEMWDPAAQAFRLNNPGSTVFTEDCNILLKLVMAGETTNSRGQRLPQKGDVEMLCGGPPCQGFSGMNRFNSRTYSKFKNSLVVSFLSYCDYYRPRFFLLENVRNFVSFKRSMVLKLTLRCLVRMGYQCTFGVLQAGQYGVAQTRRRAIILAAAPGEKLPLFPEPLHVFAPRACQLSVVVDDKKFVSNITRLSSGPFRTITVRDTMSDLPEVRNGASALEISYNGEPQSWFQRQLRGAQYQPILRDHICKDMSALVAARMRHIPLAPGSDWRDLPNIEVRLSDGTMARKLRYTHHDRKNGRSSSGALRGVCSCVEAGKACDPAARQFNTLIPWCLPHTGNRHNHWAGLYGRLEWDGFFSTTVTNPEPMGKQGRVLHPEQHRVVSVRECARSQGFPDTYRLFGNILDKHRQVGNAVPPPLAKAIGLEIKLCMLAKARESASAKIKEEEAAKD
# Assay: inhibition of DNA methyltransferase DNMT1 – biochemical, molecular beacon, fluorescence, HinP1I cleavage, uHTS, primary screen (AID 588458)
# Conditions: at 10 µM, hits give high values
row,Structure (SMILES),inhibition (reported as % activation of signal)
1,COC(=O)C1=C(c2ccc(OCc3ccccc3)cc2)C[C@@H]2CC[C@H]1N2C(=O)NCc1ccc(Cl)cc1,-11.6% (inactive)
2,CC(=NC1CCN(Cc2ccccc2)CC1)c1c(O)n(C)c(=O)n(C)c1=O,2.93% (inactive)
3,O=P(OC1=CCCCC1)(c1ccccc1)c1ccccc1,-0.46% (inactive)
4,COc1cc(C(=O)N2Cc3ccc(Br)cc3-n3nncc3C2)cc(OC)c1OC,3.06% (inactive)
5,Cc1cc(/C=C2/C(=O)NC(=O)N(Cc3ccco3)C2=O)c(C)n1-c1ccc(C(=O)O)cc1,51.8% (active)
6,CCOC(=O)C(O)(c1ccc(N=Cc2ccccc2O)c(C)c1)C(F)(F)F (stereo not given),0.86% (inactive)
7,COc1ccc(NC(=O)N2Cc3ccccc3-n3nncc3C2)cc1,7.01% (inactive)
8,O=C1NC(=O)N(Cc2ccco2)C(=O)/C1=C\c1cccn1CCOc1ccccc1,52.4% (active)
9,Fc1ccc(C2N3CCCN23)cc1 (stereo not given),0.57% (inactive)
10,CCOC(=O)c1c(-c2ccccc2)oc2ccc(OC(=O)N(C)C)cc12,-3% (inactive)
11,CC1CNCCN1c1ccc(Cl)cc1 (stereo not given),-33.5% (inactive)
12,CC1=C(C(=O)Nc2ccccc2)S(=O)(=O)CCO1,2.83% (inactive)
13,Cc1ccnc(-n2c(C)cc(/C=C3\C(=O)NC(=S)N(C)C3=O)c2C)c1,5.36% (inactive)
14,CC(C)n1c(=O)c(C=Nc2ccc(Br)cc2)c(O)n(Cc2ccco2)c1=O,3.48% (inactive)
15,O=C1NC(=O)N(Cc2ccco2)C(=O)/C1=C\c1ccc(-c2ccc(F)cc2)o1,79.9% (active)
16,COc1ccc(N2C(=O)/C(=C/c3ccco3)C(=O)NC2=S)cc1,97.9% (active)
17,Oc1ccc2c3c1OC1[C@H](O)CC[C@@]4(O)[C@@H](C2)N(CC2CC2)CC[C@]314 (stereo not given in full),3.17% (inactive) and 0.16% (inactive)
18,Cc1cc(-c2ccc(N)c(C)c2)ccc1N,-7.86% (inactive)
19,CC1=C(C(=O)Nc2ccccc2)SCCO1,87.4% (active)
20,Cc1c(C(=O)O)cccc1-n1c(C)cc(/C=C2\C(=O)NC(=O)N(c3ccc4c(c3)OCO4)C2=O)c1C,86.2% (active)
21,CC12CCC3C(CCC4CC(=O)CCC43C)C1CC(=NO)C2=O (stereo not given),0.34% (inactive)
22,Cc1ccc(-n2c(C)cc(/C=C3\C(=O)NC(=O)N(C)C3=O)c2C)cc1C,29.9% (inactive)
23,COC(=O)C1=C(c2c(C)noc2C)C[C@@H]2CC[C@H]1N2C(=O)NCc1ccc2c(c1)OCO2,2.7% (inactive)
24,COC(=O)C(O)(c1ccc(NC(=O)c2ccco2)c(OC)c1)C(F)(F)F (stereo not given),2.7% (inactive)
25,CCN1CCN(C(=O)Cc2coc3cc(C)cc(C)c23)CC1,2.55% (inactive)
26,Cc1cc(C)cc(NC(=S)NC2CC3CCCC(C2)N3Cc2cccs2)c1 (stereo not given),-3.24% (inactive)
27,N#CC1=C(N)Oc2c(c(=O)oc3ccccc23)C1c1ccccc1OC(=O)c1cccs1 (stereo not given),0.68% (inactive)
28,O=C1C2(Cl)C3(Cl)C4(Cl)C(Cl)(Cl)C5(Cl)C3(Cl)C1(Cl)C5(Cl)C24Cl (stereo not given),-6.15% (inactive)
29,Cc1cc(C=C2C(=O)NC(=O)NC2=O)c(C)n1-c1ccncc1,5.18% (inactive)
30,Cc1ccc(-c2nc3ccccc3c(=O)n2-c2ccc(Br)cn2)cc1,-0.14% (inactive)
